# Laboratory results taken from publication PMC7862700, “An all-to-all approach to the identification of sequence-specific readers for epigenetic DNA modifications on cytosine”.
# Columns and labels:
# Assay in all cases: DAPPL (digital affinity profiling via proximity ligation, sequencing); 10 mM Tris-HCl pH 7.5, 50 mM NaCl, 1 mM DTT, 4% glycerol, room temperature, 30 min; GST-TFs on glutathione beads, 16-mer random dsDNA library, 0.1% formaldehyde crosslink after washing; high values mean tight binding
# [1] = target: T1, FEV (Homo sapiens, UniProt Q99581 1-238); details: protein: recombinant; tags: N-terminal GST; dsDNA, one strand shown
# T1 sequence: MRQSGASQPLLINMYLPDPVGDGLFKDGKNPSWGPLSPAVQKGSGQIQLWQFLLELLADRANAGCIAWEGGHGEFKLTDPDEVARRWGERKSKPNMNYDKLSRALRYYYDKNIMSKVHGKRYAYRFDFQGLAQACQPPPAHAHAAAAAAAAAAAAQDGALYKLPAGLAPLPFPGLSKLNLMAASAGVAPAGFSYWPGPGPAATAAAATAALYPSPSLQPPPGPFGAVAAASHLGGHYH
# Procedure, shortened: (§1)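 The binding signal reported is, for every hexamer, its read frequency for a factor over its read frequency for the tag-only sample. Reads came from pools of yeast-expressed, GST-fused human transcription factors on glutathione beads, barcoded with DNA and mixed with that sample, which were incubated with 200 nmole of a random double-stranded 16-mer DNA library in Tris/NaCl/DTT/glycerol buffer at room temperature for 30 min. After washing, the pools were crosslinked with 0.1% formaldehyde, proximity-ligated with BsaI/T4 ligase for 1 h at 37 °C, PCR-amplified and sequenced on an Illumina NextSeq500.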
# [2] = target: ETV5 (Homo sapiens, UniProt P41161 1-510); details: protein: recombinant; tags: N-terminal GST; dsDNA, one strand shown
# Procedure, shortened: as §1
# [3] = target: HSF1 (Homo sapiens, UniProt Q00613 1-529); details: protein: recombinant; tags: N-terminal GST; chain copies: 3; dsDNA, one strand shown
# Procedure, shortened: as §1
# [4] = target: T2, SPIC (Homo sapiens, UniProt Q8N5J4 1-248); details: protein: recombinant; tags: N-terminal GST; dsDNA, one strand shown
# T2 sequence: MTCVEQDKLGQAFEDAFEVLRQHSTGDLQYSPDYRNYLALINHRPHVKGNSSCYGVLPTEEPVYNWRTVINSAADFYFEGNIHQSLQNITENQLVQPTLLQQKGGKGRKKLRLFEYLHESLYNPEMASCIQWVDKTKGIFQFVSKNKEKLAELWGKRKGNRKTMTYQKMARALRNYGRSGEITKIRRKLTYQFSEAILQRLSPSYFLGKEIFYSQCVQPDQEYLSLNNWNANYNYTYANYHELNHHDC
# Procedure, shortened: as §1
# [5] = target: ELF4 (Homo sapiens, UniProt Q99607 1-663); details: protein: recombinant; tags: N-terminal GST; dsDNA, one strand shown
# Procedure, shortened: as §1
# [6] = target: T3, ELK4 (Homo sapiens, UniProt P28324-2 1-405); details: protein: recombinant; tags: N-terminal GST; dsDNA, one strand shown
# T3 sequence: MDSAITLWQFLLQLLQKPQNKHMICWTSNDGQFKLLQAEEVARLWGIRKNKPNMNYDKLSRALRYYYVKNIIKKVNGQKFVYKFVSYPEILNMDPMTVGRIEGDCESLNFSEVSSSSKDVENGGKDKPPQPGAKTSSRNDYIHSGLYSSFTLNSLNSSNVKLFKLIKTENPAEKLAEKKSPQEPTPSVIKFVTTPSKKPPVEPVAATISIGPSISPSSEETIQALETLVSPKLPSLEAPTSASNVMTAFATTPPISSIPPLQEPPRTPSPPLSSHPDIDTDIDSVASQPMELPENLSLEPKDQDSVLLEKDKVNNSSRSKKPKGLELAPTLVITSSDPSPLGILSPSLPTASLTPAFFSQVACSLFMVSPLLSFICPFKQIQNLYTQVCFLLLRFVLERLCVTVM
# Procedure, shortened: as §1
# [7] = target: T4, ETV2 (Homo sapiens, UniProt O00321 1-342); details: protein: recombinant; tags: N-terminal GST; dsDNA, one strand shown
# T4 sequence: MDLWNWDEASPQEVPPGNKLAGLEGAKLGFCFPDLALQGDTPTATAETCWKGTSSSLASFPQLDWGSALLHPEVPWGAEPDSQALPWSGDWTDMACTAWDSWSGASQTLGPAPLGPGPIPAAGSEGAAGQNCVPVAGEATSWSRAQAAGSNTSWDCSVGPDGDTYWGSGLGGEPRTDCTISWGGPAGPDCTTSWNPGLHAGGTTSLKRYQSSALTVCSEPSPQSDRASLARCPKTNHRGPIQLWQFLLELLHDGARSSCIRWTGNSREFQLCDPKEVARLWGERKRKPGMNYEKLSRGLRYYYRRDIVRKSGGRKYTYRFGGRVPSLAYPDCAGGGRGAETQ
# Procedure, shortened: as §1
# [8] = target: T5, ELF3 (Homo sapiens, UniProt P78545 1-371); details: protein: recombinant; tags: N-terminal GST; dsDNA, one strand shown
# T5 sequence: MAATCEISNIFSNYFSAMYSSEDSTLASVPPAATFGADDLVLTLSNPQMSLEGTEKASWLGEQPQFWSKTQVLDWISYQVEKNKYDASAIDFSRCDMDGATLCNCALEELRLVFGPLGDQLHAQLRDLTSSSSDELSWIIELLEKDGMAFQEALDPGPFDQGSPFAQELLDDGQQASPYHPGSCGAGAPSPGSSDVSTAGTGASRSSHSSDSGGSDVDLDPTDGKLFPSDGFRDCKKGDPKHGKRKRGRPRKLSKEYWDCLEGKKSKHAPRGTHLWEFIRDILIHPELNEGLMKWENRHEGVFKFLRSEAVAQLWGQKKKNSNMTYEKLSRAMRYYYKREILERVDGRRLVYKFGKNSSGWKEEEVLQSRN
# Procedure, shortened: as §1
# [9] = target: ETV1 (Homo sapiens, UniProt P50549 1-477); details: protein: recombinant; tags: N-terminal GST; dsDNA, one strand shown
# Procedure, shortened: as §1
# [10] = target: T6, ERF (Homo sapiens, UniProt P50548 1-548); details: protein: recombinant; tags: N-terminal GST; dsDNA, one strand shown
# T6 sequence: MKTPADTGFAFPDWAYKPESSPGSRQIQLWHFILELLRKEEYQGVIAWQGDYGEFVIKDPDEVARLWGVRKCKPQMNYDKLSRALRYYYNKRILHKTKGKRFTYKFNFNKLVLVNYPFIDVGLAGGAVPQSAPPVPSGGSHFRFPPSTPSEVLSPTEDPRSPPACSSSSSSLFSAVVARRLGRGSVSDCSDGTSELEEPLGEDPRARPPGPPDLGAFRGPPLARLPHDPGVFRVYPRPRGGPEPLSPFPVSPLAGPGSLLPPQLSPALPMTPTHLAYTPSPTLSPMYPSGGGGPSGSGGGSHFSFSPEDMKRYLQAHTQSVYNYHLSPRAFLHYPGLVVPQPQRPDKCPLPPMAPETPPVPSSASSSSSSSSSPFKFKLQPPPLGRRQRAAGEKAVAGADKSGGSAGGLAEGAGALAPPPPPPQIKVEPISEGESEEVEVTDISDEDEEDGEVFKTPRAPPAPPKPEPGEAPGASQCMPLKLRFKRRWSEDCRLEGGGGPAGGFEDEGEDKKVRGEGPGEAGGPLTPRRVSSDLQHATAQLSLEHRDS
# Procedure, shortened: as §1
# [11] = target: T7, ETV3L (Homo sapiens, UniProt Q6ZN32 1-361); details: protein: recombinant; tags: N-terminal GST; dsDNA, one strand shown
# T7 sequence: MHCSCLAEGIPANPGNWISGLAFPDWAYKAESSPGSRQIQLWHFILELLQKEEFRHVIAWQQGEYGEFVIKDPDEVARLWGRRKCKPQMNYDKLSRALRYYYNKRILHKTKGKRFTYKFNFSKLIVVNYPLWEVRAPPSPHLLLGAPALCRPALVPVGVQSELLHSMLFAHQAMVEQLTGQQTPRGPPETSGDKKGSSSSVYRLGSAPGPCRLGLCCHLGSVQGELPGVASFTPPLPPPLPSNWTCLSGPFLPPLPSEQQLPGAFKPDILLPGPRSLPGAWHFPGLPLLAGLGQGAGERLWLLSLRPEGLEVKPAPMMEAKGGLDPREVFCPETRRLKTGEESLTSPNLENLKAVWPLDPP
# Procedure, shortened: as §1
# [12] = target: T8, ETS2 (Homo sapiens, UniProt P15036 1-469); details: protein: recombinant; tags: N-terminal GST; dsDNA, one strand shown
# T8 sequence: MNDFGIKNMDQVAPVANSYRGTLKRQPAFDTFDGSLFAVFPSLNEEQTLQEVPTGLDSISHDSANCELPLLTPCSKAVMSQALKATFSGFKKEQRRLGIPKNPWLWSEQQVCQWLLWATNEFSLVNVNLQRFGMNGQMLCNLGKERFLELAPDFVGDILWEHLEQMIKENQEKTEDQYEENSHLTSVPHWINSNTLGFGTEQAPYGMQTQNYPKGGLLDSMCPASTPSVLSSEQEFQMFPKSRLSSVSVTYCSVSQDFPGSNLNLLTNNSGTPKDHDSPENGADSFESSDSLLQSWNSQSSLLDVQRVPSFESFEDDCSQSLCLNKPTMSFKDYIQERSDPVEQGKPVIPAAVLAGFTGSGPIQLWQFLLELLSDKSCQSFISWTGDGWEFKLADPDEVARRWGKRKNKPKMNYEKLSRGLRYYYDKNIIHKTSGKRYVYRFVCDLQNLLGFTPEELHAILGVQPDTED
# Procedure, shortened: as §1
# [13] = target: T9, SPDEF (Homo sapiens, UniProt O95238 1-335); details: protein: recombinant; tags: N-terminal GST; dsDNA, one strand shown
# T9 sequence: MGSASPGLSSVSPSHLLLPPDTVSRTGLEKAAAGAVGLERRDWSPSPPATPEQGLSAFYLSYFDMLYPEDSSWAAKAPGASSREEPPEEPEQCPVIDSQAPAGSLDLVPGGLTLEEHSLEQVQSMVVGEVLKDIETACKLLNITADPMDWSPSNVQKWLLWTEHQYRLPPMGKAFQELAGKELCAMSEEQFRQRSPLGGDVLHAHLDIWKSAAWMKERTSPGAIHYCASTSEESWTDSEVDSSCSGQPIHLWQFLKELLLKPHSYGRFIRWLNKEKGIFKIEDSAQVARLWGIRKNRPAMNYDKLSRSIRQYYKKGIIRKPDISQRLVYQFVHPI
# Procedure, shortened: as §1
# [14] = target: T10, ETV7 (Homo sapiens, UniProt Q9Y603 1-341); details: protein: recombinant; tags: N-terminal GST; dsDNA, one strand shown
# T10 sequence: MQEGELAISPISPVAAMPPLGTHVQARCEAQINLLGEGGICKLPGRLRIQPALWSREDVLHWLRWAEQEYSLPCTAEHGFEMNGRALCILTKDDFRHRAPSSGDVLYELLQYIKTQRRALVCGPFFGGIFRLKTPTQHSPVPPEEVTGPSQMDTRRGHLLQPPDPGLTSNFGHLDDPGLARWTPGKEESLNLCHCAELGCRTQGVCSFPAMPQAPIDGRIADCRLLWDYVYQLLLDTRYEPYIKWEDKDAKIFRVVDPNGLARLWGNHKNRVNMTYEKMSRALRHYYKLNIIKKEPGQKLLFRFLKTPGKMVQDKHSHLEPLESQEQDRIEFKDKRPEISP
# Procedure, shortened: as §1
# [15] = target: T11, ELF5 (Homo sapiens, UniProt Q9UKW6-2 1-255); details: protein: recombinant; tags: N-terminal GST; dsDNA, one strand shown
# T11 sequence: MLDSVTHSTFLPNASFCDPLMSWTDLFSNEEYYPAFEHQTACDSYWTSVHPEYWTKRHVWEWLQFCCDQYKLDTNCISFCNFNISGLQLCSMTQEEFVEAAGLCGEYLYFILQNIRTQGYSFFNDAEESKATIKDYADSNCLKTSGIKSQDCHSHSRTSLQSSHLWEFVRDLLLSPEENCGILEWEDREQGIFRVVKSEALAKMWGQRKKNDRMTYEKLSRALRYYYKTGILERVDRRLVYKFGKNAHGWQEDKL
# Procedure, shortened: as §1
# [16] = target: T12, ETV3 (Homo sapiens, UniProt P41162-2 1-143); details: protein: recombinant; tags: N-terminal GST; dsDNA, one strand shown
# T12 sequence: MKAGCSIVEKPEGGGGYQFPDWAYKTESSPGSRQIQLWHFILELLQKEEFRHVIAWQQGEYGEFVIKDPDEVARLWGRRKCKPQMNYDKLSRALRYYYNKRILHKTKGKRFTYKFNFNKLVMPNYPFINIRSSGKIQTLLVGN
# Procedure, shortened: as §1
# [17] = target: ETV6 (Homo sapiens, UniProt P41212 1-452); details: protein: recombinant; tags: N-terminal GST; dsDNA, one strand shown
# Procedure, shortened: as §1
# Sequence of ETV5 (P41161 whole entry): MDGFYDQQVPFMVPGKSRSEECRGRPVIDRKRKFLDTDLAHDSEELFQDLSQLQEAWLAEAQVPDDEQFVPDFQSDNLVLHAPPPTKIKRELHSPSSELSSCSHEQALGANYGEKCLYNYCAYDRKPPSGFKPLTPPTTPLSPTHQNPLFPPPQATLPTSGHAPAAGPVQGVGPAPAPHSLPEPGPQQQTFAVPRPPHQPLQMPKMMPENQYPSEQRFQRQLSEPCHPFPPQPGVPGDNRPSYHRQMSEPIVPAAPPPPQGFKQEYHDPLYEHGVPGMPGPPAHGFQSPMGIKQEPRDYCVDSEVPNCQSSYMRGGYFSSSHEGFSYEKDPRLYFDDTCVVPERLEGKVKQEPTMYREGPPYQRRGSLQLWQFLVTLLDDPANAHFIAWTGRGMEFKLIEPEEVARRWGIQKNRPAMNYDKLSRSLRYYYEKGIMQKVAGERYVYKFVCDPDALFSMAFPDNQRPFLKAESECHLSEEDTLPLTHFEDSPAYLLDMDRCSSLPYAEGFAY
# Sequence of ELF4 (Q99607 whole entry): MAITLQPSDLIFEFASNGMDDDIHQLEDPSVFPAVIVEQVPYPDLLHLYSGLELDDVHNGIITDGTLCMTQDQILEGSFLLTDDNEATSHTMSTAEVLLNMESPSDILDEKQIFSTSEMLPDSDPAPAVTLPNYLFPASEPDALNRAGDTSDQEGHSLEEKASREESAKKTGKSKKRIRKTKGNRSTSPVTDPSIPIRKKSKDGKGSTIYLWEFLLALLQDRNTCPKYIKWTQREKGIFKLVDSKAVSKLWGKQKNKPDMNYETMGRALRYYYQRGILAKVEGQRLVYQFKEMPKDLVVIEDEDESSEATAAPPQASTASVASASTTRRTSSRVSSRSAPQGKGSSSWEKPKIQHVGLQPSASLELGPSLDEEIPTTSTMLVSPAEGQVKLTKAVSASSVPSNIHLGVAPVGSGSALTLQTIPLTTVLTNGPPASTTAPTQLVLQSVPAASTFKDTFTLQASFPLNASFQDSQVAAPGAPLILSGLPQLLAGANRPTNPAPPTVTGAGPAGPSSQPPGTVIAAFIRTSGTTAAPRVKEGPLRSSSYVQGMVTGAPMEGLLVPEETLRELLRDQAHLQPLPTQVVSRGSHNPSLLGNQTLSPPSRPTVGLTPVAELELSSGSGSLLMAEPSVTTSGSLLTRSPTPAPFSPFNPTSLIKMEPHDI
# Sequence of HSF1 (Q00613 whole entry): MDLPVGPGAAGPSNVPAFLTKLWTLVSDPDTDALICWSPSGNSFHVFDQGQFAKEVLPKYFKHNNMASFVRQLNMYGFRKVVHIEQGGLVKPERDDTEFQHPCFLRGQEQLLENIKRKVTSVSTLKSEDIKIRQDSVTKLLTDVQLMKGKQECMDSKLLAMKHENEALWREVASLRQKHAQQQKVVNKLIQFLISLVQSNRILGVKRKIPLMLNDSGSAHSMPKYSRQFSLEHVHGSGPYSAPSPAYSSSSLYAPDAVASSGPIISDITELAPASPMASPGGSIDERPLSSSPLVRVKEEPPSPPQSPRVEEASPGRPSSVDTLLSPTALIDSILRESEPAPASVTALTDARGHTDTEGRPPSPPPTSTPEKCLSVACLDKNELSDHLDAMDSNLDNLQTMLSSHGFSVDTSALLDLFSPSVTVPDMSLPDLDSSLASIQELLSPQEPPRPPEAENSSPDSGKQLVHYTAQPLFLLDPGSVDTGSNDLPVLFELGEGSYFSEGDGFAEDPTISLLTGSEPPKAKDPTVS
# Sequence of ETV6 (P41212 whole entry): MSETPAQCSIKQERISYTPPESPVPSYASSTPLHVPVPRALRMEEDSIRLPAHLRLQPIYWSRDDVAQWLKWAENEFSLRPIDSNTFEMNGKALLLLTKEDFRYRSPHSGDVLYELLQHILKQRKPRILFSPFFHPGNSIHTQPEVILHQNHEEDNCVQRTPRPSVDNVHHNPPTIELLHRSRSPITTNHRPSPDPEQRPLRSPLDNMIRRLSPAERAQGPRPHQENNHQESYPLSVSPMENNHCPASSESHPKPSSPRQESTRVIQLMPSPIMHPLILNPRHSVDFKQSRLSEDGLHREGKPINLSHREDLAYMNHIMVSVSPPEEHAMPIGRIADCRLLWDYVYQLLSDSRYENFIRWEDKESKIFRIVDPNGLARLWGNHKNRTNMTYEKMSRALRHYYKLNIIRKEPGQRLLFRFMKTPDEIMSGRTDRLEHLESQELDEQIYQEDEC
# Sequence of ETV1 (P50549 whole entry): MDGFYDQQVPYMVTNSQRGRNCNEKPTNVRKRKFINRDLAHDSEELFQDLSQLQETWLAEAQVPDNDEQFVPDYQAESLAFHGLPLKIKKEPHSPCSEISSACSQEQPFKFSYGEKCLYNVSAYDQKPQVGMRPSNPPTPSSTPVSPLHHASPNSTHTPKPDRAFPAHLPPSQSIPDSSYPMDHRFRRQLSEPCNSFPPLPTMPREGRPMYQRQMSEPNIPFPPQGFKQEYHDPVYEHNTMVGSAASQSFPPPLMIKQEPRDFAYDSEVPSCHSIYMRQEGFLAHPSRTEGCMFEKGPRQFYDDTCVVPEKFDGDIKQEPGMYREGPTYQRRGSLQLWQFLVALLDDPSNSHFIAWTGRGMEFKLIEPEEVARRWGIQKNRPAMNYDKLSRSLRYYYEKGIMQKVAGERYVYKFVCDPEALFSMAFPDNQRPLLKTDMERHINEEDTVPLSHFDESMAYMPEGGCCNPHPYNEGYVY
sequence,measurement,setting,value
TGGTTC,binding signal,[1],"1.35 fold enrichment (6-mer frequency, TF over GST control)"
same,binding signal,[2],"1.44 fold enrichment (6-mer frequency, TF over GST control)"
same,binding signal,[3],"1.27 fold enrichment (6-mer frequency, TF over GST control)"
same,binding signal,[4],"1.51 fold enrichment (6-mer frequency, TF over GST control)"
same,binding signal,[5],"1.33 fold enrichment (6-mer frequency, TF over GST control)"
same,binding signal,[6],"1.36 fold enrichment (6-mer frequency, TF over GST control)"
same,binding signal,[7],"1.33 fold enrichment (6-mer frequency, TF over GST control)"
same,binding signal,[8],"1.57 fold enrichment (6-mer frequency, TF over GST control)"
same,binding signal,[9],"1.38 fold enrichment (6-mer frequency, TF over GST control)"
same,binding signal,[10],"1.34 fold enrichment (6-mer frequency, TF over GST control)"
same,binding signal,[11],"1.36 fold enrichment (6-mer frequency, TF over GST control)"
same,binding signal,[12],"1.32 fold enrichment (6-mer frequency, TF over GST control)"
same,binding signal,[13],"1.35 fold enrichment (6-mer frequency, TF over GST control)"
same,binding signal,[14],"1.48 fold enrichment (6-mer frequency, TF over GST control)"
same,binding signal,[15],"1.41 fold enrichment (6-mer frequency, TF over GST control)"
same,binding signal,[16],"1.44 fold enrichment (6-mer frequency, TF over GST control)"
same,binding signal,[17],"1.32 fold enrichment (6-mer frequency, TF over GST control)"
